In ChEMBL document CHEMBL3988442, “University of Dundee, Small-Polar-MMV Screening Library” (2021):
Several values for one entry are separate records, joined by “and”; a condition that tells them apart may be missing. Identical values can stand only once. For part of these data: Entries with a potency or affinity are not part of this list.

What was measured:
Design in all cases: scale not given: direction of the effect not stated beside the values
[1] = target: Protein translocase subunit SecA (Escherichia coli (strain K12)) (UniProt P10408); assay: Assay to Identify E. coli SecA ATPase Inhibitors; type: functional; conditions: 30 µM
[2] = target: T1, Ubiquitin-activating enzyme e1, putative (Leishmania donovani (strain BPK282A1)) (UniProt E9BSI1); assay: Leishmania donovani Ubiquitin Activating Enzyme (LdE1); type: functional; conditions: 30 µM
T1 sequence (whole entry): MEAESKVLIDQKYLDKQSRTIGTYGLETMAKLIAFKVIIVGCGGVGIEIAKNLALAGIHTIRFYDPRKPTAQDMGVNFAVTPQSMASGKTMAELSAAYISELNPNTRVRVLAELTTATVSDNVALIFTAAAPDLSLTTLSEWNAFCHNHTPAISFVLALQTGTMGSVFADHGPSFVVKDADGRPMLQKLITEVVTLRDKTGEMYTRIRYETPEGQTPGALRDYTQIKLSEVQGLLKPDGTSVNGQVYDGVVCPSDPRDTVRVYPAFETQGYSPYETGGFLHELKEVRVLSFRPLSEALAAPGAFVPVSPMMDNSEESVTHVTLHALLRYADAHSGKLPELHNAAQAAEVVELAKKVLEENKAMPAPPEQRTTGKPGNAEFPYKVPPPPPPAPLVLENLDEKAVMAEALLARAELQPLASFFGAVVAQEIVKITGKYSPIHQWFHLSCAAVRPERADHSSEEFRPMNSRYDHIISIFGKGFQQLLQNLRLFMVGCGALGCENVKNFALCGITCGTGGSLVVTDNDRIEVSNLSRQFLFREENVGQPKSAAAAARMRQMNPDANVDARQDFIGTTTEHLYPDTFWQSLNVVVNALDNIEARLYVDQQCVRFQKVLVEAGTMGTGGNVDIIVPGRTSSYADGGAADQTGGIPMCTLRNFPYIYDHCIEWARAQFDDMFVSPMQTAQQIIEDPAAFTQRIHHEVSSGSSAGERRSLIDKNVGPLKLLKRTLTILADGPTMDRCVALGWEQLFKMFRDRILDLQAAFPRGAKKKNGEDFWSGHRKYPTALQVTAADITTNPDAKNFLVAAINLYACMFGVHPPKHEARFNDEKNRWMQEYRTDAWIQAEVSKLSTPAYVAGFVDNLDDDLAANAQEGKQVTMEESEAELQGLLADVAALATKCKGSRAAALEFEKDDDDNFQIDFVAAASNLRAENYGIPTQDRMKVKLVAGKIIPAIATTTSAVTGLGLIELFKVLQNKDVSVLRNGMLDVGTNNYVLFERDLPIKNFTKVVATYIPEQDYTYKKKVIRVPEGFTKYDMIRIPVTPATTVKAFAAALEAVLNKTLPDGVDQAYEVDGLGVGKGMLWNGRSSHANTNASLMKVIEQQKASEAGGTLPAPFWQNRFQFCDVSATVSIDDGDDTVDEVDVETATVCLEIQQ

[3] = target: AMP-activated protein kinase, AMPK (Homo sapiens) (UniProt P54646+O43741+P54619+Q9UGJ0+Q9Y478+Q13131+Q9UGI9); assay: AMP-dependent Kinase enzyme assay. An in vitro enzyme assay that detects ADP turnover that is directly proportional to AMPK activity. This uses naive AMPK that is activated during the assay with MK-8722; type: functional; conditions: 30 µM
[4] = target: Sialic acid-binding Ig-like lectin 9 (Homo sapiens) (UniProt Q9Y336); assay: Hs-Siglec9 ALPHAscreen SOP 20170721; conditions: 10 µM
Trypanosoma cruzi = assay: Trypanosoma cruzi phosphomannomutase and mannose-1-phosphate guanylyltransferase assay; type: functional; conditions: 10 µM
[5] = target: T2, Arginase-2, mitochondrial (Homo sapiens) (UniProt P78540); assay: in vitro enzyme assay to detect the production of urea directly proportional to the activity of Arginase II; type: functional; conditions: 33.3 µM; further: in the data most compounds retested in dose-response had high values
T2 sequence (whole entry): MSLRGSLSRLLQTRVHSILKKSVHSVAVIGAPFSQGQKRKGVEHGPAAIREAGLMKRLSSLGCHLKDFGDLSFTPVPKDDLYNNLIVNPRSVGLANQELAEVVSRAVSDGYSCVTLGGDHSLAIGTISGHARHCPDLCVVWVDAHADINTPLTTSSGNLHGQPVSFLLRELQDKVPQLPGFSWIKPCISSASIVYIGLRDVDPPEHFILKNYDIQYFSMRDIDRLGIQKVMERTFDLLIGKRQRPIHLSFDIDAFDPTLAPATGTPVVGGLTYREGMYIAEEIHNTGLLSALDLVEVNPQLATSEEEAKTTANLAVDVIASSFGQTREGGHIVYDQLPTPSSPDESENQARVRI

[6] = target: T3, Proteasome subunit beta (Trypanosoma cruzi) (UniProt O96673); assay: Trypanosoma cruzi proteasome chymotrypsin-like activity (TcProtChymo) assay.; further: in the data most compounds retested in dose-response had high values; type: functional; conditions: 9.37 µM
T3 sequence (whole entry): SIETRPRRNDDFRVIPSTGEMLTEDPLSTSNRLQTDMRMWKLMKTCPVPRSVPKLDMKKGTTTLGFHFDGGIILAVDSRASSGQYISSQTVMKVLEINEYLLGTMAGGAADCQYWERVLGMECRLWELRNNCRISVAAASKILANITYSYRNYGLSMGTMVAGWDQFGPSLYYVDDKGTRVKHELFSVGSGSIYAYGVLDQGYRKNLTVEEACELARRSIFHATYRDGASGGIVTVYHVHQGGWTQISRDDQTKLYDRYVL

Homo sapiens = organism: Homo sapiens; assay: To identify inhibition of the IFN signalling (Jak-Stat) pathway via expression of an eGFP reporter gene under the control of an IFN-stimulated response element (ISRE) containing MxA promoter.; type: functional; conditions: 30 µM
[7] = target: T4, Tyrosyl-tRNA synthetase, putative (Trypanosoma cruzi (strain CL Brener)) (UniProt Q4DSP6); assay: Trypanosoma cruzi tyrosyl tRNA synthetase (TcYRS) _High Tyrosine SOP; type: functional; conditions: 30 µM; further: in the data most compounds retested in dose-response had high values
T4 sequence (whole entry): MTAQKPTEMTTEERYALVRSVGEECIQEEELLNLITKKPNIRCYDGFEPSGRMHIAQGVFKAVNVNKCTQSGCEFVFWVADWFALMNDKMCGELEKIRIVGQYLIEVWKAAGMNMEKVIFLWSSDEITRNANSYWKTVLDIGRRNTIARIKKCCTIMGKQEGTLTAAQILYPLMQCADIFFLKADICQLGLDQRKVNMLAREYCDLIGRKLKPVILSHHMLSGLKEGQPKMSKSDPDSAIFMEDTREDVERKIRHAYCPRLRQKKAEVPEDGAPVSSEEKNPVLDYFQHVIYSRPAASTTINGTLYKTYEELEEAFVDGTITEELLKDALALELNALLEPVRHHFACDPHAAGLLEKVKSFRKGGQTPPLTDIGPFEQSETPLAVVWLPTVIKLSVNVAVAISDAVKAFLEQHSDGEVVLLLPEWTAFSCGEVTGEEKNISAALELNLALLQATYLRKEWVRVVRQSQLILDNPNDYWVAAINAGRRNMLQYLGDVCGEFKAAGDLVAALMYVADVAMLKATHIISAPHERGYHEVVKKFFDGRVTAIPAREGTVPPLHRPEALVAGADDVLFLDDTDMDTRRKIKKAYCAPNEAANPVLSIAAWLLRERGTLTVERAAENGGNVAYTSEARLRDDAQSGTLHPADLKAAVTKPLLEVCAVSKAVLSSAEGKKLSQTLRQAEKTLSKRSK

[8] = target: T4, Tyrosyl-tRNA synthetase, putative (Trypanosoma cruzi (strain CL Brener)); assay: Trypanosoma cruzi tyrosyl tRNA synthetase (TcYRS) SOP; type: functional; conditions: 30 µM
[9] = target: Chromo domain-containing protein 1 (Saccharomyces cerevisiae (strain ATCC 204508 / S288c) (Baker's yeast)) (UniProt P32657); assay: ScCHD-1 Enzyme Inhibition Assay; type: functional; conditions: 30 µM; further: in the data most compounds retested in dose-response had high values
N/A = assay: Trypanosoma cruzi proteasome luciferase counter-screen; type: functional; conditions: 9.37 µM

Chain of Protein translocase subunit SecA (Escherichia coli (strain K12)) (P10408 whole entry): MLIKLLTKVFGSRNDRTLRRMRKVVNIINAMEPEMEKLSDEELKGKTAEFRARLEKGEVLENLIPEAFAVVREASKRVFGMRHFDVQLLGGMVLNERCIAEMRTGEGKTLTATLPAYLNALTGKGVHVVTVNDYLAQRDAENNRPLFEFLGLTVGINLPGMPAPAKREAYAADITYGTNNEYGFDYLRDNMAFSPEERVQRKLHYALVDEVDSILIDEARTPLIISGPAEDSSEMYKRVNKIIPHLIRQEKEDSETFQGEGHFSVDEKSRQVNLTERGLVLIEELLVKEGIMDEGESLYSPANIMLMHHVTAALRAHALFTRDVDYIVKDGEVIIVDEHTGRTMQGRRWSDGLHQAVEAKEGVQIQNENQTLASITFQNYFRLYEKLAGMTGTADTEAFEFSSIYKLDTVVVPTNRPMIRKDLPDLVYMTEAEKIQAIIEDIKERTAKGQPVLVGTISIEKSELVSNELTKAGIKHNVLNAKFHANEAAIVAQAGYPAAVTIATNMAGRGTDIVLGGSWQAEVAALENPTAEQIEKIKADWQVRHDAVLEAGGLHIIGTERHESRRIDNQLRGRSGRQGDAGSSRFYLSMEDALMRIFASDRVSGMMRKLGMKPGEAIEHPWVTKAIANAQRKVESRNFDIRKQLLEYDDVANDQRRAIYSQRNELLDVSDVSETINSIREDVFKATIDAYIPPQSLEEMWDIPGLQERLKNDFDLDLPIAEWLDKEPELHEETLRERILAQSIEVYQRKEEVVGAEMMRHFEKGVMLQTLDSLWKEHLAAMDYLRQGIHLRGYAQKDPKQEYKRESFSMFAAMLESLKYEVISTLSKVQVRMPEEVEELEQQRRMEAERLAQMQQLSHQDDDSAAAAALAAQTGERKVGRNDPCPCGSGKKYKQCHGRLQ
Chain of Sialic acid-binding Ig-like lectin 9 (Homo sapiens) (Q9Y336 whole entry): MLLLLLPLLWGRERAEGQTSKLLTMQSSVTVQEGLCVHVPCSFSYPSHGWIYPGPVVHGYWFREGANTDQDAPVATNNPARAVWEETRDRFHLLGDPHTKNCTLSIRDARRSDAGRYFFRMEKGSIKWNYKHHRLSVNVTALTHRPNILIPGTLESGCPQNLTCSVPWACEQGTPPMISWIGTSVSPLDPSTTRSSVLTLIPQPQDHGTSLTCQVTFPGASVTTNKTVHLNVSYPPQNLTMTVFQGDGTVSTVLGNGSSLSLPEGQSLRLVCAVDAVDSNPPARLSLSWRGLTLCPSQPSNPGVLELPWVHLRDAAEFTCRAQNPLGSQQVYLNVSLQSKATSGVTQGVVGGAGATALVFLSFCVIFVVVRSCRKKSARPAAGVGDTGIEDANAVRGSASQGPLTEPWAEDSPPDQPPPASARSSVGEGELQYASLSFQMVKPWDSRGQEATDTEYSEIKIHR
Chain of Chromo domain-containing protein 1 (Saccharomyces cerevisiae (strain ATCC 204508 / S288c) (Baker's yeast)) (P32657 whole entry, the tested form may be a part): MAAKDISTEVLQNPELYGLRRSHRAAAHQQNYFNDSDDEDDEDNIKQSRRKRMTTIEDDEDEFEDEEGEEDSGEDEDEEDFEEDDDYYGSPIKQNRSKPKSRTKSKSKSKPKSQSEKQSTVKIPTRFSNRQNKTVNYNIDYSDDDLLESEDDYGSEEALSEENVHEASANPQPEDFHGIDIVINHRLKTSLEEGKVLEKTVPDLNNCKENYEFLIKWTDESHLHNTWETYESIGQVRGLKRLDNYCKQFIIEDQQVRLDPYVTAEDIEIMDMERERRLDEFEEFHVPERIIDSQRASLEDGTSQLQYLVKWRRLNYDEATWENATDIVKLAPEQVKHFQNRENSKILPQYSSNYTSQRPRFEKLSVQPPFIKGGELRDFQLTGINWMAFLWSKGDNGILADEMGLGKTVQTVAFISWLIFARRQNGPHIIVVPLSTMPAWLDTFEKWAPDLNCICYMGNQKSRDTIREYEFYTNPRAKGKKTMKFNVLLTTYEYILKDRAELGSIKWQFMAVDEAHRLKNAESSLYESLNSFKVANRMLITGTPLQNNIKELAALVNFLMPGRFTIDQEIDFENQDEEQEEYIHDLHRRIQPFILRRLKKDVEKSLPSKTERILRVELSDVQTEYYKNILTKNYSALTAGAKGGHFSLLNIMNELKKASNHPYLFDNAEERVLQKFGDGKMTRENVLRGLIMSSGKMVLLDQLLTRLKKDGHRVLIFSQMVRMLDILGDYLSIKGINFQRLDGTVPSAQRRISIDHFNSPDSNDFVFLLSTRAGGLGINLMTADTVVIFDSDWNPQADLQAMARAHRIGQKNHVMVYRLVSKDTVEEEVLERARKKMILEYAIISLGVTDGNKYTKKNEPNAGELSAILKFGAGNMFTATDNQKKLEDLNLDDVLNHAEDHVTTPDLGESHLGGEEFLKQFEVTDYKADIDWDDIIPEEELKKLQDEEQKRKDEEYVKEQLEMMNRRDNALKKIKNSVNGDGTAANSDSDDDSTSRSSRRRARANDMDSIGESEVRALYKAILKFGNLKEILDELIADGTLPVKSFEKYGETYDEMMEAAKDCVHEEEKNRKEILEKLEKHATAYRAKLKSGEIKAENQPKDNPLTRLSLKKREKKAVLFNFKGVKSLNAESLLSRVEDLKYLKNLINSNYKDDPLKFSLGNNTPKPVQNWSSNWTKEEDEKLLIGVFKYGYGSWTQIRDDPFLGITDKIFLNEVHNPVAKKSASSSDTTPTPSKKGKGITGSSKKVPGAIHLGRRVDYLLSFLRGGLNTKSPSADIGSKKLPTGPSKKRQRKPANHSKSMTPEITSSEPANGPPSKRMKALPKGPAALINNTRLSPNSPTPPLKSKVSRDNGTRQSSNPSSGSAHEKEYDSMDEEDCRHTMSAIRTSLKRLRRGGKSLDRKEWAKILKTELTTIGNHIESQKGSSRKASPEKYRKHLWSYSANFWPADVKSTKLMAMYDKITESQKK

Structure (SMILES)	Percent Effect [1] [%]	Percent Effect [2] [%]	Percent Effect [3] [%]	Percent Effect [4] [%]	Percent Effect (Trypanosoma cruzi) [%]	Percent Effect [5] [%]	Percent Effect [6]	Percent Effect (Homo sapiens) [%]	Percent Effect [7] [%]	Percent Effect [8] [%]	Percent Effect [9] [%]	Percent Effect (N/A)
Cc1ccc2c(c1)C1(CCNCC1)CN2C(=O)CN(C)C	-3.67	10.8	5.31	-2.86	-7.14	1.59	15.7%	14.1	5.41	12.8	-2.47	
OCC1CCCN1c1cc(N2CCc3ccccc3C2)ncn1 (stereo not drawn)	-5.73	5.2	-4.03	-9.93	8.13	-6.95	7.84%	-3.87	3.81	14.1	-20.3	
CCn1cc(NC(=O)C2CCN(Cc3noc(C(C)C)n3)CC2)cn1	-2.1	8.86	0.341	3.03	-1.74	-0.645	10.3%	8.77	9.38	22.8	-19.2	
O=C(CCCOc1ccc(F)cc1F)N1CCCC1Cn1cccn1 (stereo not drawn)	-7.68	15.8	-5.85	17.7	4.01	1.8	8.38%	9.96	5.42	16.1	-6.65	
CNC(=O)c1cnc(/C=C/c2ccc(OC)c(O)c2)s1	-3.24	5.41	32.5	-3.93	-5.27	2.08	31.5% and 31.2% and 35.7%	16.4	3.96	6.1	-1.59	10.7% and 15.6%
Cc1ccc(C)c(OC2CCN(C(=O)c3ccc(O)nc3)CC2)c1	-1.92	15.8	-2.4	7.02	3.76	0.383	17.5%	10.8	8.33	21.9	-11.2	
CCCC(NC(=O)c1cc(C)n(C2CC2)c1C)c1nnn[nH]1 (stereo not drawn)	-6.85	8	-2.47	18.2	6.13	11.5	41.1% and 40.1% and 33.4%	14.1	8.2	11.1	-4.79	13.1% and 10.6%
CN(C)C(=O)N1CCOCC2(CCN(c3ccccn3)C2)C1 (stereo not drawn)	-1.92	-2.7	-1.14	-5.57	-2.64	2.23	9.19%	-4.16	1.07	1.24	-3.16	
Cc1ccccc1Cc1cnc(NC(=O)C2CNC(=O)N2)s1 (stereo not drawn)	-3.2	3.8	-1.9	0.365	2.36	-4.95	13.7%	22.3	2.08	15.2	-23.7	
O=C(CCNC(=O)C1CCCC1)NCc1ccccc1Cn1cncn1	-3.71	31.6	0.311	-9.83	-1.96	-2.52	7.87%	1.98	6.4	18.5	0.0492	
CC(C)C1CN(c2ncc(F)cn2)CCC(=O)N1Cc1ccc(F)cc1 (stereo not drawn)	-2.05	12.5	-4.48	14.3	6.51	8.83	13.3%	-7.42	9.47	15.4	-4.54	
